The supplement of paper PMC8387472
± gives the standard deviation of the averaged measurements.

test system: mESC LDLR-Dup GFP reporter (SpCas9 MH-deletion repair); test: fraction of GFP+ cells relative to DMSO control (fold change); higher = more MH-deletion repair to in-frame LDLR (or more editing); details: 2 µM; 7 days post-transfection

Question: For `CC1CCc2cc(F)cc3c(=O)c(C(=O)O)cn1c23` (stereo unspecified) [Flumequine], which “fraction of GFP+ cells” value is on record?
Answer: Its value is 0.977 ± 0.12.

Question: `CCC[C@H](NC(=O)/C(C#N)=C/c1cccc(Br)n1)c1ccccc1` [Degrasyn (WP1130)] was tested. Which “fraction of GFP+ cells” value did it give?
Answer: The value was 0.638 ± 0.12.

Question: For `COc1cccc2c1c(O)c(C(=O)N(C)c1ccc(C(F)(F)F)cc1)c(=O)n2C` [Tasquinimod], which “fraction of GFP+ cells” value is on record?
Answer: The value was 0.837 ± 0.12.

Question: `COc1cc2ncnc(-n3nc(-c4ccccn4)nc3N)c2cc1OC` was tested. Which “fraction of GFP+ cells” value did it give?
Answer: Its value is 0.973 ± 0.34.

Question: How did the “fraction of GFP+ cells” value turn out when `O=C1NCCc2[nH]c(-c3ccncc3)cc21` was run?
Answer: Its value is 1.61 ± 0.078.

Question: With `CC(=O)NCC(=O)N1[C@@H]2CC[C@H]1c1ccc(Nc3ncc(C(F)(F)F)c(NC4CCC4)n3)cc12` as the molecule, how does the “fraction of GFP+ cells” value read?
Answer: Its value is 1.27 ± 0.73.

Question: Which “fraction of GFP+ cells” value does the source give for `CCCCCOC(=O)Nc1nc(=O)n([C@@H]2O[C@H](C)[C@@H](O)[C@H]2O)cc1F` [Capecitabine] here?
Answer: Its value is 0.922 ± 0.39.

Question: Which “fraction of GFP+ cells” value does the source give for `NS(=O)(=O)C#Cc1ccccc1` here?
Answer: Its value is 1.11 ± 0.052.

Question: `CC(C)[C@H](CO)Nc1nc(Nc2cccc(Cl)c2)c2ncn(C(C)C)c2n1` [Purvalanol A] was tested. Which “fraction of GFP+ cells” value did it give?
Answer: The value was 0.716 ± 0.095.

Question: With `CC(C)NC(=O)COc1cccc(-c2nc(Nc3ccc4[nH]ncc4c3)c3ccccc3n2)c1` as the molecule, how does the “fraction of GFP+ cells” value read?
Answer: The value was 1.21 ± 1.4.

Question: With `Cn1cc(C(=O)Nc2ccc3c(c2)OCCO3)c2ccccc2c1=O` as the molecule, how does the “fraction of GFP+ cells” value read?
Answer: The value was 1.33 ± 0.53.

Question: Which “fraction of GFP+ cells” value does the source give for `C=C1C(=O)O[C@@H]2/C=C(\C)CC/C=C(\C)CC[C@@H]12` [Costunolide] here?
Answer: Its value is 1.22 ± 0.2.

Question: With `Cc1cc(N2C[C@@H](C)N[C@@H](C)C2)ncc1-c1ccc(-c2nc3c(ccn3C)c(=O)[nH]2)cc1` as the molecule, how does the “fraction of GFP+ cells” value read?
Answer: Its value is 0.927 ± 0.33.

Question: Which “fraction of GFP+ cells” value does the source give for `Cc1cnc(-c2ccccc2C(C)C)nc1NCc1ccc(-n2ccnn2)cc1` here?
Answer: The value was 0.373 ± 0.22.

Question: For `CCCCCCCCCC(=O)N[C@@H](Cc1c[nH]c2ccccc12)C(=O)N[C@H](CC(N)=O)C(=O)N[C@@H](CC(=O)O)C(=O)N[C@@H]1C(=O)NCC(=O)N[C@@H](CCCN)C(=O)N[C@@H](CC(=O)O)C(=O)N[C@H](C)C(=O)N[C@@H](CC(=O)O)C(=O)NCC(=O)N[C@H](CO)C(=O)N[C@@H]([C@H](C)CC(=O)O)C(=O)N[C@@H](CC(=O)c2ccccc2N)C(=O)O[C@@H]1C` [Daptomycin], which “fraction of GFP+ cells” value is on record?
Answer: The value was 1.25 ± 0.27.

Question: Which “fraction of GFP+ cells” value does the source give for `NC[C@@](O)(c1ccc(Cl)cc1)c1ccc(-c2cn[nH]c2)cc1` here?
Answer: Its value is 1.33 ± 0.93.

Question: For `O=C(CCCCCCNC(=O)c1cnc(N(c2ccccc2)c2ccccc2)nc1)NO` [Ricolinostat (ACY-1215)], which “fraction of GFP+ cells” value is on record?
Answer: Its value is 0.968 ± 0.11.

Question: For `O=C(COc1cccc2c(=O)[nH]ccc12)c1ccccc1`, which “fraction of GFP+ cells” value is on record?
Answer: The value was 0.936 ± 0.095.

Question: `Cc1nc2c(O)cccc2c(=O)[nH]1` was tested. Which “fraction of GFP+ cells” value did it give?
Answer: Its value is 0.926 ± 0.11.

Question: `O=C(Nc1ccccc1-c1cn2c(CN3CC[C@@H](O)C3)csc2n1)c1ccc2ccccc2c1` was tested. Which “fraction of GFP+ cells” value did it give?
Answer: The value was 1.45 ± 0.4.

Question: For `COc1cc2c(Nc3ccc(NC(=O)c4ccccc4)cc3)ncnc2cc1OCCCN1CCOCC1`, which “fraction of GFP+ cells” value is on record?
Answer: The value was 0.59 ± 0.2.

Question: For `C=CCc1ccc(O)c(-c2cc(CC=C)ccc2O)c1` [Magnolol], which “fraction of GFP+ cells” value is on record?
Answer: Its value is 0.713 ± 0.084.

Question: For `O=c1cc(N2CCOCC2)oc2c1ccc1ccccc12`, which “fraction of GFP+ cells” value is on record?
Answer: The value was 0.548 ± 0.39.

Question: With `Nc1cc(F)ccc1NC(=O)/C=C/c1cnn(C/C=C/c2ccccc2)c1` as the molecule, how does the “fraction of GFP+ cells” value read?
Answer: The value was 0.555 ± 0.17.

Question: Which “fraction of GFP+ cells” value does the source give for `O=C(Nc1ccc(O)c(C(=O)O)c1)c1cccc(NC(=O)c2ccco2)c1` here?
Answer: The value was 1.66 ± 0.41.

Question: How did the “fraction of GFP+ cells” value turn out when `Nc1nc(=O)c2nc(CNc3ccc(C(=O)N[C@@H](CCC(=O)O)C(=O)O)cc3)cnc2[nH]1` [Folic acid] was run?
Answer: Its value is 1.24 ± 0.46.

Question: `CCN1C(=O)CNc2ncc(-c3ccc(-c4nc[nH]n4)nc3C)nc21` was tested. Which “fraction of GFP+ cells” value did it give?
Answer: Its value is 0.696 ± 0.12.

Question: With `COc1cc(OCc2cccc(-c3ccccc3)c2C)cc(OC)c1CN1CCCC[C@H]1C(=O)O` [pd-1/pd-l1 inhibitor 1] as the molecule, how does the “fraction of GFP+ cells” value read?
Answer: The value was 0.898 ± 0.35.

Question: How did the “fraction of GFP+ cells” value turn out when `Nc1nc2[nH]cc(CCc3ccc(C(=O)N[C@@H](CCC(=O)O)C(=O)O)cc3)c2c(=O)[nH]1` [Pemetrexed Disodium Hydrate] was run?
Answer: The value was 1.69 ± 0.34.

Question: `CC(C)(Oc1ccc(C2CC2(Cl)Cl)cc1)C(=O)O` (stereo unspecified) [Ciprofibrate] was tested. Which “fraction of GFP+ cells” value did it give?
Answer: Its value is 1.74 ± 0.1.

Question: Which “fraction of GFP+ cells” value does the source give for `Cn1cc(-c2ccc3c(c2)CCN3C(=O)Cc2cccc(C(F)(F)F)c2)c2c(N)ncnc21` here?
Answer: The value was 0.644 ± 0.25.

Question: For `COc1nc(N)nc2c1ncn2[C@@H]1O[C@H](CO)[C@@H](O)[C@@H]1O` [Nelarabine], which “fraction of GFP+ cells” value is on record?
Answer: The value was 1.12 ± 0.14.

Question: `CC(C)=CCC[C@](C)(O)[C@H]1CC[C@]2(C)[C@@H]1[C@H](O)C[C@@H]1[C@@]3(C)CC[C@H](O)C(C)(C)[C@@H]3[C@@H](O)C[C@]12C` [(20S)-Protopanaxatriol] was tested. Which “fraction of GFP+ cells” value did it give?
Answer: Its value is 1.02 ± 0.14.

Question: For `O=C(O)c1cc2cccc([N+](=O)[O-])c2[nH]1`, which “fraction of GFP+ cells” value is on record?
Answer: Its value is 1.04 ± 0.19.

Question: With `Cc1ccc(C(=O)OCc2ccc([C@@H](CN)C(=O)Nc3ccc4cnccc4c3)cc2)c(C)c1` as the molecule, how does the “fraction of GFP+ cells” value read?
Answer: Its value is 1.71 ± 0.5.

Question: With `CN(C)c1ccc(-c2nc3ncc(Cl)c(N4CCN(CC(=O)Nc5nccs5)CC4)c3[nH]2)cc1` as the molecule, how does the “fraction of GFP+ cells” value read?
Answer: The value was 0.872 ± 0.39.
